Among the data in the supplement of paper PMC6555819 are PBM binding z-score values, retold here.

The subject of the experiment is PPARa:RXRa (NR concentration 270 nM, RXRa partner concentration 90 nM). As to the kind of experiment: PBM binding z-score (relative to random genomic background probes); higher = stronger binding; sequences stand for … in GC…GCGATTGACAGCGTAGAATGAAGG
The gist of the method: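 Binding z-scores take random background probes as their reference. They come from custom Agilent 4×180K protein-binding microarrays incubated 1 h with ligand-free nuclear receptor dimers, with antibodies against each partner (one per run) detecting binding. Scanned fluorescence was regression-normalized.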
Sequence TCGAGTAGGTTAGGGGCATTCACAATGGCGTCGA showed a PBM binding z-score of 1.38. In turn, TCAAATAGGTAAACAGGTGAAAGTCCGTAAGTTA displayed a PBM binding z-score of 2.28. For the sequence CTACCAAGGTGAACAAGGTCGGTGATTACTATTC, the PBM binding z-score turned out to be 1.69. In turn, GCATATAGGTAATACAAGGTGAATGTCCGATTGT gave a PBM binding z-score of 1.08. Turning to CATCAAAGTTCAAGGTAACGTAACAGAAAGCAGC, the PBM binding z-score came to 4.66. For the sequence ATATGTAGGTTAGCTGGGATCATTCAGACTAGGC, the PBM binding z-score came out at 2.71. In turn, ACTTACGGTTCAACGAGGTTATAGCACGCGTATA came in with a PBM binding z-score of 3.49. CCTACTCGGCCAAAGGTCATTGATTCCAATGCTC returned a PBM binding z-score of 6.14. With CCTAGTTGGTCAGGAGGTGACACACCGGATATGA the figure was 1.17; with TGACCAAGGTGAAGGTCGTTGATCCCTCTGTAGA, 2.49; with GGAACGAGGGCATACGAGTTGATAGCATGGCGAT, 1.25.

Regarding TCTATTAGTTGAAGGGCGACCGACGAGTCCGTTT, the PBM binding z-score worked out at 0.661. With TCTTGTAGATCAAGCAGGTTGAGAAAGCCTGAGT the figure was 0.441.

As to ACAGACAGGTGATGAATGTAACTCAGGCTATCAT, the PBM binding z-score came to 0.166. As to AGAATGAGGTTACCACAGATCAGGGAAACGCTTG, the PBM binding z-score was found to be 3.53.

For ACAGACAGGTGAGGAAGGTAACTCAGGCTATCAT, the PBM binding z-score stood at 0.173. With GATACAGGGTCAAGCCCAGAGTACGCGTATTGAT the figure was 5.68; with CCTTACGGGTCAAGGCTATAGCACGGGTGGTACG, 4.88; with CCTAGTTGGTCAGTAGGTCACACACCGGATATGA, 3.62.

With AATCGGAGGACAAAGGTCAGAGCTACGCCAGTGA, the PBM binding z-score came to 5.18. Sequence CAAACTAGGTCAAGAGGACAAAGTCCGCTTCCCG showed a PBM binding z-score of 4.69. Consider CCTAGCAGGCCAGGGTCATTCAAGCATTTCGCTT, for which the PBM binding z-score came to 3.66. Turning to CCTCCTGGGCCAAGGTCATTGATCAGTCAAAGCA, the PBM binding z-score came out at 3.57. With ATCTCTGGGTAAAGTTCAGTGAAAGATCGATAGA the figure was 2.87; with CTCGAAAGGTTGTGCTCAGGTGAGTATACCAAAC, 1.04; with ATCGAAAGGTCGTGAGGTGAGTATTCAGAAAGGC, 5.12. AGAATGAGGTTACCAACGATCAGGGAAACGCTTG registered a PBM binding z-score of 3.66.

TCATCTAGGTAAAAGGTGAAAGTCGGTGTGGTAA yielded a PBM binding z-score of 5.64. Sequence TCTAGCAGGCCAGAGGGTCTCTCAAGAGGTACGG had a PBM binding z-score of -0.298. For the sequence CAAACTAGGTCACCGGAAGGTCACAGTCCGCATG, the PBM binding z-score is 5.9. In the case of ATCTCTAGGAAAAAGTTCAGTGAATCCCGAGGAT, the PBM binding z-score was determined as 0.653. With TCTAGTTGGTTAAAGGTCACACACTCGAAATGCG the figure was 6.63; with CGTCGAAGGTCAAGGTCAGTGAAAGAGACTCGAA, 6.39; with CCGACTGGGGCAAGGTTACCAGAACGCACAGCCA, 1.97.

Sequence TCTTGTAGATCAAAGGTGAAGAAAGCCGAAGCCT displayed a PBM binding z-score of 4.04.

Regarding ATATGTAGGTTAGCTGGGGTCATTCGGACTAGGC, the PBM binding z-score is 5.11. TCTCGGAGGACTCGAAGGTCAGAGCTTTCCAGAG displayed a PBM binding z-score of 1.46.

Regarding CCGAGTAGGTGATGGGGCATTCAGGCAACGGTGA, the PBM binding z-score came out at 1.72. Take TCGAGTAGGGTAGGGGCATTCAGAATGGCGTCGA: the PBM binding z-score is 0.956. TCATATACGTAAAAGGTGAAAGTCGGTGTGGTAA came in with a PBM binding z-score of 2.81.
